This is a sample that favours compounds with a hit; in the whole collection about 4.1% have one here.
hgDAF12 agonist: H. glycines DAF-12 receptor agonists, primary screen, cell-based, luminescence, HEK293, GAL4 fusion, UAS-luciferase | Nuclear hormone receptor DAF-12 (Heterodera glycines), GAL4 fusion | HEK293 GAL4-hgDAF12 UAS-luciferase reporter, agonist luminescence; normalized to butyrate control | activation, % at 6.8 µM | 1.8% of 370,000 active;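 active = activation above a cutoff set at the mean of all screened compounds plus 3 SD, cut at about 10% in these data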;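 also: 0% = DMSO wells and 100% = sodium butyrate wells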
DAX1 inh-1: DAX1 (NR0B1) inhibitors on StAR promoter, primary screen, cell-based, luminescence, SF-1 (NR5A1), full-length DAX-1; inhibition, % at 6.8 µM; AID 652010, 2013; 1.1% of 370,000 active; HEK293T StAR-luciferase reporter, SF-1/DAX-1 repression relief;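 active = inhibition above the mean over all tested compounds plus 3 SD, cut at about 3.6% in these data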;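 also: 0% = DAX-1 cells with DMSO and 100% = cells lacking DAX-1 with DMSO; higher inhibition means more luminescence from relief of DAX-1 repression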
ssDAF-12 act: S. stercoralis DAF-12 nuclear receptor activators, primary screen, cell-based, luminescence, HEK293, GRIP1 co-expression, lit1-tk-luc | HEK293 ssDAF-12/GRIP1 lit1-tk-luc reporter; % of 3 µM dafachronic acid response | activation, % at 6.8 µM | 1% of 370,000 active;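 active = activation above the mean over all tested compounds plus 3 SD, cut at about 0.9% in these data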;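 also: 0% = DMSO-only wells and 100% = 3 µM delta7-dafachronic acid wells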
hcDAF-12 act: H. contortus DAF-12 nuclear receptor activators, primary screen, cell-based, luminescence, HEK293, lit1-tk-luc reporter; HEK293 hcDAF-12 lit1-tk-luc reporter; 0% DMSO, 100% Δ7-dafachronic acid; activation, % at 6.8 µM; AID 652067, 2013; 1.4% of 370,000 active;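 active = activation above the mean of all tested compounds plus 3 SD, cut at about 5.5% in these data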;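 also: 100% = response to 3 µM Δ7-dafachronic acid high control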
PolyA inh: polyadenylation inhibitors in yeast reporter cells, primary screen, luminescence, S. cerevisiae. activity score, % at 12 µM. S. cerevisiae SKY197-pL101 polyadenylation reporter, beta-gal luminescence; efflux-impaired pdr1/pdr3 knockout yeast; score 100 = 6 SD above DMSO. AID 1875, 2009. 0.02% of 300,000 active;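 active = lowest replicate activity score at least 50, where 100 means six control SD above control mean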;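 also: yeast exposed to compound for 9 h at 30 °C; higher score means more reporter readthrough which indicates perturbed polyadenylation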
DAX1 inh-2: DAX1 (NR0B1) inhibitors, primary screen, cell-based, HEK293, Gal4-DAX1, luciferase luminescence; Nuclear receptor subfamily 0 group B member 1 (Homo sapiens), P51843; HEK293 Gal4-DAX1 luciferase reporter; inhibition, % at 6.75 µM; 0.99% of 340,000 active;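 active = inhibition above the mean over all tested compounds plus 3 SD, cut at about 4.2% in these data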;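 also: 0% = DAX1-transfected cells with DMSO and 100% = empty-vector control cells with DMSO; inhibition shows as a rise in luminescence from relieved DAX1 repression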
Target sequence (P51843 207-470 limits assumed): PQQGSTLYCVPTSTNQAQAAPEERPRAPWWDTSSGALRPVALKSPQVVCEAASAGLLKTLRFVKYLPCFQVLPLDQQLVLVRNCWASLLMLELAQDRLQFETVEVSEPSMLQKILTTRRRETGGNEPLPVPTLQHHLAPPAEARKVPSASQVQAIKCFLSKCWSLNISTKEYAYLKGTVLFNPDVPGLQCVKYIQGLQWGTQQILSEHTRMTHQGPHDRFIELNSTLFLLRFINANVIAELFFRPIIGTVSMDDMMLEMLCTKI
* hit, by the source's call; x = no result given.

SMILES | hgDAF12 agonist | DAX1 inh-1 | ssDAF-12 act | hcDAF-12 act | PolyA inh | DAX1 inh-2
Cc1ccsc1/C=N/NC(=O)C(O)c1ccccc1 (stereo not given) | 0 | 0 | -2 | 2 | -5 | 1
COc1ccc(Oc2cccc(Cl)c2CNC(=O)c2ccccc2C(=O)O)cc1 | 1 | 0 | -1 | -2 | -8 | x
CN1CC=C(c2ccc(C(F)(F)F)cc2)N(c2ccc(Br)cc2)C1=O | 2 | -1 | -1 | -1 | x | x
COn1c(-c2ccccc2)nc2ccc(Cl)cc21 | 12* | 0 | 1 | 1 | -24 | 1
Cc1ccc(NC(=O)c2ccc(C(=O)c3ccccc3)cc2)nc1 | 5 | 3.9* | -1 | -1 | -3 | 1
CCCOc1ccc(C(=O)CCNc2cccc(Cl)c2)cc1 | 5 | 0 | 1.4* | -1 | 13 | 1
COc1ccc(S[C@]2(C(=O)N3CCOCC3)CC(=O)N[C@@H]2c2ccc(OC)cc2)cc1 | -3 | -1 | -1 | 0 | x | x
C/C(=N\NC(=O)c1ccc(C)cc1C)c1ccc2c(c1)OCO2 | 7 | 1 | 1.3* | 2 | 26 | 2
COC(=O)c1cccc(C(=O)N2CCCC(C(=O)c3cccc(OC(C)C)c3)C2)c1 (stereo not given) | 0 | -1 | 0 | 5.8* | -10 | 0
COC(=O)c1cc2c(c3c4cc(F)ccc4n(S(=O)(=O)c4ccc(OC)cc4)c13)C(=O)N(Cc1ccccc1OC)C2 | 1 | 0 | -1 | -1 | x | x
O=C(N=Nc1c(O)n(Cc2ccccc2)c2ccccc12)c1ccc(O)cc1 | 8 | 3.6* | 0 | 6.0* | -8 | 1
Cc1ccc(-c2cc(C(=O)NN=Cc3cccc4ccccc34)[nH]n2)cc1C | 12* | -2 | -1 | 0 | x | x
COc1ccc(NC(=S)NC(=O)C2CCCCC2)cc1 | 4 | 3.8* | -1 | 1 | 8 | 2
Cc1ccc(-c2c(NC(=O)Nc3ccc(F)cc3)nc3ncccn23)cc1 | 4 | -2 | -1 | 1 | x | x
CCCOc1ccc(C(=O)N2CCC(Oc3cccnc3)CC2)cc1 | -2 | -1 | -2 | -1 | x | x
CCOC(=O)C1=NNC(C(=O)OCC)C1c1ccccc1 (stereo not given) | -2 | 0 | -1 | -1 | x | 1
Cc1ccc(C)n1-n1cnc2sc(-c3ccccc3)cc2c1=O | -1 | -1 | -1 | -2 | -9 | -2
Cc1ccc2nc(Cc3ccc(N)cc3)[nH]c2c1 | 7 | 2 | 0 | 1 | -7 | 1
Cc1cc(C)nc(SCc2cn3ccccc3n2)n1 | -2 | 0 | -1 | -1 | 4 | 0
Cc1c(C)c2ccc(OCC(=O)N[C@@H](Cc3c[nH]c4ccccc34)C(=O)O)cc2oc1=O | 0 | 1 | 1 | 2 | 13 | 6.6*
C=CCNC(=O)NC(=O)COC(=O)CNS(=O)(=O)c1ccc(F)c(F)c1F | -1 | 0 | -1 | 0 | 14 | 5.2*
COc1cccc(-c2ccc(=O)n(CC(=O)NCCN3CCOCC3)n2)c1 | 3 | 0 | 0.9* | 0 | 13 | 1
CCOC(=O)Nc1sc2c(c1C(N)=O)CCC(C)C2 (stereo not given) | -2 | 0 | -1 | -1 | -10 | -1
CCN(CC)C(=S)Nc1c(C)n(C)n(-c2ccccc2)c1=O | -4 | 0 | -2 | 0 | -10 | 4.5*

Screening data as filed in PubChem BioAssay.
